The panel holds about 83,000 compounds, 20% with a hit somewhere; the sample as a whole holds those more often.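 Cell lines were cultured in 96-well plates, exposed to a single compound concentration, and assessed for percent growth 48 hours later.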 A number with no mark means an inactive call. Activity calls are given as the source filed them. Rule for the calls: active = growth percent below 10; inactive = the rest.
Each compound was assayed on HL-60(TB) leukemia (assay: NCI-60 one-dose screen, 48 h (100 = growth as untreated, 0 = no growth, -100 = all killed)). Details: 10 µM unless noted.

SMILES	growth
COc1ccccc1CNCCCN1C(=O)c2ccc3c4c(ccc(c24)C1=O)C(=O)N(CCCCNCCCN)C3=O	-34.2% (active)
CCC(c1cccc(Br)c1)C(C(=O)O)c1ccc(OC)cc1 (stereo not given)	96.2%
O=C(c1ccccc1)c1ccc(N2C(=O)C3C4c5ccccc5C(/C=C/C(=O)c5ccccn5)(c5ccccc54)C3C2=O)cc1 (stereo not given)	30%
Oc1cccc(CCc2ccc(Oc3cc(CCc4cccc(O)c4)cc(O)c3O)cc2)c1	15.3%
CCN(C(=O)c1cc2ccccc2[nH]1)[C@H]1CCC[C@@H](NCc2ccc(OC)cc2)C1	117%
O=C(c1cccs1)c1ccccc1Cc1ccccc1	98.8%
C=CCSC(CC)(CC)C(=O)NC	89.3%
COc1cccc(C2(C)Nc3ccccc3-c3nc4ccccc4n32)c1 (stereo not given)	89.1%
CCCCC(=O)N(c1ccc(Nc2c3ccccc3nc3cc([N+](=O)[O-])ccc23)cc1)S(C)(=O)=O	68.3%
O=C(NCCNC(c1ccccc1)C(NCCNC(=O)c1ccccc1)c1ccccc1)c1ccccc1 (stereo not given)	68.3%
O=c1[nH]c(O)c(/C=C2/C=Nc3ccccc32)[nH]1	35.4%
COc1cccc(Nc2ccnc3[nH]c4ccc([N+](=O)[O-])cc4c23)c1	35.4%
CC1(C)CC[C@]23CC[C@]4(C)[C@H](CC[C@@H]5[C@@]6(C)C/C(=C/c7ccncc7)C(=O)C(C)(C)[C@@H]6CC[C@]54C)[C@H]2[C@H]1OC3	61%
O=C(CNC(=O)c1cccc2ccccc12)Nc1ccccc1Cc1ccccc1	-15.9% [5 µM] (active)
CCN1C(=S)N(c2ccccc2)C2C1NN=c1s/c(=C3\C(=O)N(C(C)C)c4ccccc43)c(=O)n12 (stereo not given)	96.6%
Nc1ccc2ccccc2c1-c1c(N)ccc2ccccc12	2.94% (active)
CC(=O)Nc1ccc(C(=O)c2ccc(S(=O)(=O)Nc3ccccc3)cc2)cc1	102%
O=c1oc2ccc(I)cc2c(=O)n1-c1ccc(Br)cc1F	-27.8% (active)
CN1C2CCC1/C(=C\c1ccc(F)cc1)C(=O)/C2=C/c1ccc(F)cc1	12.1%
COc1ccc2[nH]cc(-c3nonc3-c3c[nH]c4ccc(Br)cc34)c2c1	76.1%

SMILES	growth
COc1ccc(C(=O)NC(=O)Nc2ccc3c(c2)NC(=O)/C3=C\c2[nH]c(C)c(CCC(=O)O)c2C)c(F)c1	43.2%
O=C(O)c1cn(C2CC2)c2cc(N3CCN(Cc4c(O)ccc5ccccc45)CC3)c(F)cc2c1=O	71.6%
CCN1C(=O)N(CC)C2C1NC(=O)N2/N=C/C=C/c1ccccc1 (stereo not given)	0.782% (active)
O=S(=O)(NCCNc1nccc(-c2c(-c3ccccc3)nc3sccn23)n1)c1ccc(O)cc1	68%
Oc1ccccc1/C=N\NC(=S)Nc1ccc(F)cc1	-10.3% (active)
Cc1ccc(C2Oc3ccccc3C3CC(c4cccs4)=NN32)cc1 (stereo not given)	97.4%
COC(=O)c1ccc2c(c1)nc(-c1ccc(O)c(OC)c1)n2-c1cc(C(C)(C)C)[nH]n1	103%
CCCNNC(=O)/C=C/c1ccc(CNCCc2c(C)[nH]c3ccccc23)cc1	33.3% [2.5 µM]
CCC(=O)c1ccc(O)c(OC)c1	102%
COCCCN1CC(O)=C(c2nc(-c3ccc(C)cc3)cs2)C1=N	84.9%
COc1ccc2[nH]c(O)c(/C=c3/cc4c(c(-c5ccc(F)c(OC)c5)n3)=Nc3ccccc3-4)c2c1	47%
CC(=O)O[C@H]1Cc2c([nH]c3ccccc23)[C@@H](c2ccc(Cl)cc2)N1C(=O)CCNC(C)(C)C	16.6%
Fc1ccccc1CSc1ncnc2nc[nH]c12	90.4%
Cc1ccc2nc(CN(CCN(Cc3nc4ccc(C)cc4[nH]3)Cc3nc4ccc(C)cc4[nH]3)Cc3nc4ccc(C)cc4[nH]3)[nH]c2c1	-67.7% (active)
c1ccc2nc(N/N=C3\CCCCC3C3CCCCC3)ccc2c1 (stereo not given)	-19.7% (active)
COc1cc(-c2nn(-c3ccc(NC(=O)Nc4ccc(Cl)c(Cl)c4)cc3)cc2-c2ccncc2)ccc1Cl	4.29% (active)
CCCCOc1nc2ccccc2cc1C1CNC(=O)c2ccccc2N1 (stereo not given)	-8.72% (active)
NC(=O)c1ncn([C@@H]2O[C@H](CO)[C@@H](O)[C@H]2O)n1	109%
CCOC(=O)c1ccc2c(c1)ncn2-c1ccc(NC(=O)Nc2cccc(C)c2)cc1	78.3%
Cc1c2c(cc[n+]1Cc1ccccc1)c1ccc(OCC3CCCCC3)cc1n2CC1CCCCC1	-53.4% (active)

— PubChem BioAssay (NCI)
